The values that follow come from PMC5700166.

Common to all, as to test: protein-binding microarray (PBM); PBM: ~300 nM protein, 6 mM HEPES pH 7.8, 80 mM KCl, 0.5 mM EDTA, 0.5 mM EGTA, 6% glycerol, 35 ng/ul poly-dIdC, 1% milk, 1 h, room temperature; Ap Aiptasia and Nv Nematostella (sea anemones) / Co Capsaspora / Aq Amphimedon (sponge) / Dm Drosophila / Hu human; RHD is the Rel homology domain; high values mean tight binding
What all share (settings): dsDNA, one strand shown

One experiment addresses T1, GST-Ap-NF-kB RHD (Exaiptasia pallida (Aiptasia), UniProt A0A913YAJ5 2-422).
T1 sequence: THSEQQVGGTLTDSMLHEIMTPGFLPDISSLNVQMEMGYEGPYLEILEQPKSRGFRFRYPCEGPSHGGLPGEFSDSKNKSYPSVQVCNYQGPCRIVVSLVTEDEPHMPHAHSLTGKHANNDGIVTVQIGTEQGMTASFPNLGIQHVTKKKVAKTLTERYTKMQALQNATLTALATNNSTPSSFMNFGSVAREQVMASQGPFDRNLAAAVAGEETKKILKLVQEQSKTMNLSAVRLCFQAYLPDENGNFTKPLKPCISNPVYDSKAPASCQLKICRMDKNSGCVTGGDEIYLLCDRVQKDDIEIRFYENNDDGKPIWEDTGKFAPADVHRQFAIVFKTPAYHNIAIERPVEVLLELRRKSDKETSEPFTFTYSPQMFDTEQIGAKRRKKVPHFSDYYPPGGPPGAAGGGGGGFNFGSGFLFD

The target in experiment [1] is T2, GST-Nv-NF-kB (Cys allele) (Nematostella vectensis, UniProt E5G601 2-411).
T2 sequence: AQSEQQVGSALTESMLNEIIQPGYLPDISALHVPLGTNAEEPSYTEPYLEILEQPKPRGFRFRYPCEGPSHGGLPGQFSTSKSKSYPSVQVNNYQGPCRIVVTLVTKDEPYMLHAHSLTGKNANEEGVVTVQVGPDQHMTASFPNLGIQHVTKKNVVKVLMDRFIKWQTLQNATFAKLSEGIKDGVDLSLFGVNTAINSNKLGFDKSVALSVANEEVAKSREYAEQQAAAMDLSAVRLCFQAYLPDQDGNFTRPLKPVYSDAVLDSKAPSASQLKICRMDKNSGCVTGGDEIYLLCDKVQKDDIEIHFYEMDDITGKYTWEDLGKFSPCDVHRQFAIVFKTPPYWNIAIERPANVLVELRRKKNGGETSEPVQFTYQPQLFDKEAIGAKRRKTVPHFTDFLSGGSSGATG

The next experiment deals with T3, GST-Co-NF-kB (Capsaspora owczarzaki, UniProt F1ARL5 200-546).
T3 sequence: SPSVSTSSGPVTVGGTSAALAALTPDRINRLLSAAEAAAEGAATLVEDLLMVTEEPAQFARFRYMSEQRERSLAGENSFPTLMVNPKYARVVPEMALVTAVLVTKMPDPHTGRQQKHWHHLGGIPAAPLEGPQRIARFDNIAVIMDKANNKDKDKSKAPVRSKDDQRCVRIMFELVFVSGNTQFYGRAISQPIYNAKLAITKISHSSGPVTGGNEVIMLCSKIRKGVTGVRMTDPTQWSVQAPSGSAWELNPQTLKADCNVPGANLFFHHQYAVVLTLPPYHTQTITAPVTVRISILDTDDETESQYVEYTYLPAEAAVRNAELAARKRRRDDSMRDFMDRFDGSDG

In the next experiment the target is T4, GST-Dm-Relish (Drosophila melanogaster, UniProt Q94527 99-473).
T4 sequence: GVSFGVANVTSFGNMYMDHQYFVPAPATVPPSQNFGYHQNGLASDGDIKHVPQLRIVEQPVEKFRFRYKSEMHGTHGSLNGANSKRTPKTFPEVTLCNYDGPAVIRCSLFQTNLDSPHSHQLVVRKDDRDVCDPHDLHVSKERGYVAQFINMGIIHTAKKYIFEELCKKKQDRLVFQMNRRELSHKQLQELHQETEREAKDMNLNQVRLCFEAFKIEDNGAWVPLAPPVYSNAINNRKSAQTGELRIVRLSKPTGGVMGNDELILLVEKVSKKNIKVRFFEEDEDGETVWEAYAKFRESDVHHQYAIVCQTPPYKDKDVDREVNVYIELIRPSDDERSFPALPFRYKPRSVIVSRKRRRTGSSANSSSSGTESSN

The next experiment concerns the target T5, GST-Aq-NF-kB (Amphimedon queenslandica, UniProt A9Y5G7 2-389).
T5 sequence: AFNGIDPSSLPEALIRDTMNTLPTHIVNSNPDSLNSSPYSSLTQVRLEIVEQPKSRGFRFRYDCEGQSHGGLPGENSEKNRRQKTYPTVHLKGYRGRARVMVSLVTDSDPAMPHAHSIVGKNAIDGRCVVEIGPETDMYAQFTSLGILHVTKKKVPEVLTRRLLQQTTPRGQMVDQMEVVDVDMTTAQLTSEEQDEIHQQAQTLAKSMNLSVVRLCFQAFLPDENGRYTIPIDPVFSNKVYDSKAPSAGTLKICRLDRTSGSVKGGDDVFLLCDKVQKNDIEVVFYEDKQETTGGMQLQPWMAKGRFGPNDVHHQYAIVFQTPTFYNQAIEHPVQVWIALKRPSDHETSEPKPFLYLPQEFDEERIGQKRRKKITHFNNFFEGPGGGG

As for “CCGATTAACATCAGGATGTTCCCTGATGTTAATCGGGTCTTGATTCGCTTGACGCTGCTG”, the binding signal amounted to 2.3 z-score in the experiment with GST-Ap-NF-kB RHD; 1.77 z-score in experiment [1]; 1.42 z-score with GST-Co-NF-kB; 1.99 z-score in the experiment with GST-Dm-Relish; 4.33 z-score with GST-Aq-NF-kB.

Take “CCGATTAACATCAAAAGAATCCCTGATGTTAATCGGGTCTTGATTCGCTTGACGCTGCTG”: the binding signal turned out to be 3.44 z-score in the experiment with GST-Ap-NF-kB RHD; 3.59 z-score in experiment [1]; 1.15 z-score with GST-Co-NF-kB; 5.35 z-score in the experiment with GST-Dm-Relish; 4.69 z-score with GST-Aq-NF-kB.

On to “CCGATTAACATCACCGCCCCACGTGATGTTAATCGGGTCTTGATTCGCTTGACGCTGCTG”, for which the binding signal came out at 1.95 z-score with GST-Ap-NF-kB RHD; 1.73 z-score in experiment [1]; 1.4 z-score with GST-Co-NF-kB; 1.95 z-score with GST-Dm-Relish; 1.28 z-score with GST-Aq-NF-kB.

In the case of “CCGATTAACATCACGGGAAGTCCTGATGTTAATCGGGTCTTGATTCGCTTGACGCTGCTG”, the binding signal in the experiment with GST-Ap-NF-kB RHD is 2.98 z-score; in experiment [1] it was 3.06 z-score; in the experiment with GST-Co-NF-kB, 1.33 z-score; with GST-Dm-Relish, 7.73 z-score; with GST-Aq-NF-kB, 6 z-score.

With “CCGATTAACATCAGATTCTCCCCTGATGTTAATCGGGTCTTGATTCGCTTGACGCTGCTG”, the binding signal amounted to 5.2 z-score with GST-Ap-NF-kB RHD; 5.25 z-score in experiment [1]; 6.76 z-score with GST-Co-NF-kB; 1.92 z-score in the experiment with GST-Dm-Relish; 4.43 z-score with GST-Aq-NF-kB.

Consider “CCGATTAACATCAGGCCGTCCCCTGATGTTAATCGGGTCTTGATTCGCTTGACGCTGCTG”, for which the binding signal in the experiment with GST-Ap-NF-kB RHD was determined as 4.92 z-score; in experiment [1] it was 4.47 z-score; with GST-Co-NF-kB, 1.48 z-score; with GST-Dm-Relish it was 5.02 z-score; with GST-Aq-NF-kB, 5.74 z-score.

For the sequence “CCGATTAACATCAGGGAATGCCATGATGTTAATCGGGTCTTGATTCGCTTGACGCTGCTG”, the binding signal with GST-Ap-NF-kB RHD was found to be 1.69 z-score; in experiment [1], 2.76 z-score; in the experiment with GST-Co-NF-kB, 1.43 z-score; with GST-Dm-Relish, 2.52 z-score; in the experiment with GST-Aq-NF-kB it was 3.45 z-score.

With “CCGATTAACATCAGGGAAAAAACTGATGTTAATCGGGTCTTGATTCGCTTGACGCTGCTG”, the binding signal in the experiment with GST-Ap-NF-kB RHD is 2.85 z-score; in experiment [1], 4.45 z-score; with GST-Co-NF-kB, 5.17 z-score; with GST-Dm-Relish it was 5.49 z-score; with GST-Aq-NF-kB, 5.31 z-score.

For the sequence “CCGATTAACATCACCCCCCCCCGTGATGTTAATCGGGTCTTGATTCGCTTGACGCTGCTG”, the binding signal in the experiment with GST-Ap-NF-kB RHD worked out at 7.33 z-score; in experiment [1], 5.51 z-score; with GST-Co-NF-kB, 7.6 z-score; with GST-Dm-Relish it was 6.11 z-score; with GST-Aq-NF-kB, 5.46 z-score.

As to “CCGATTAACATCAGGGGAGTATATGATGTTAATCGGGTCTTGATTCGCTTGACGCTGCTG”, the binding signal with GST-Ap-NF-kB RHD worked out at 4.78 z-score; in experiment [1] it was 3.81 z-score; in the experiment with GST-Co-NF-kB it was 4.7 z-score; with GST-Dm-Relish, 2.18 z-score; with GST-Aq-NF-kB, 3.95 z-score.
